Assay results as given in the supplement of paper PMC11732987, “Enantioselective OTUD7B fragment discovery through chemoproteomics screening and high-throughput optimisation” (Communications Chemistry, 2025).

Legend:
Assay in all cases: log2 ratio of Biotin-Ahx-Ub-VS probe labelling (fragment/DMSO); higher = less target engagement (more negative = stronger competition), active = hit call of the paper (q ≤ 0.05, log2 ratio ≤ -1)
Details in all cases: compound concentration: 200 uM; treatment time: 3 h
[1] = molecular target: T1, OTUD6B (UniProt Q8N6M0)
T1 sequence (whole entry): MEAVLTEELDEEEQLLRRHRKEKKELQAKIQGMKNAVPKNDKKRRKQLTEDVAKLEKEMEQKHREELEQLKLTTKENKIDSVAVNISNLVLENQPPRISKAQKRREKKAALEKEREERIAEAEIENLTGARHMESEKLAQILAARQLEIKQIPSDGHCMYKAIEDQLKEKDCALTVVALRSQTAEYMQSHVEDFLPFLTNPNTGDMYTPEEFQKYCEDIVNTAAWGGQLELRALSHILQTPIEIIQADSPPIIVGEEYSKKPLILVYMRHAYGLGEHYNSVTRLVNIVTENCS
Outline: (§1)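 Using Biotin-Ahx-Ub-VS at 0.5 µM final for 1 h, DUBs were labelled in HEK293T lysate (495 µg per sample) that had first been treated in triplicate with fragment at 200 µM or vehicle for 3 h. NeutrAvidin enrichment, LysC and trypsin digestion and diaPASEF LC-MS/MS followed. Spectronaut label-free quantities were global-median-normalised. Values are average log2 fragment/vehicle ratios by unpaired t-test, using proteins with ≥2 unique peptides.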

[2] = molecular target: T2, OTUD7B (UniProt Q6GQQ9)
T2 sequence (whole entry): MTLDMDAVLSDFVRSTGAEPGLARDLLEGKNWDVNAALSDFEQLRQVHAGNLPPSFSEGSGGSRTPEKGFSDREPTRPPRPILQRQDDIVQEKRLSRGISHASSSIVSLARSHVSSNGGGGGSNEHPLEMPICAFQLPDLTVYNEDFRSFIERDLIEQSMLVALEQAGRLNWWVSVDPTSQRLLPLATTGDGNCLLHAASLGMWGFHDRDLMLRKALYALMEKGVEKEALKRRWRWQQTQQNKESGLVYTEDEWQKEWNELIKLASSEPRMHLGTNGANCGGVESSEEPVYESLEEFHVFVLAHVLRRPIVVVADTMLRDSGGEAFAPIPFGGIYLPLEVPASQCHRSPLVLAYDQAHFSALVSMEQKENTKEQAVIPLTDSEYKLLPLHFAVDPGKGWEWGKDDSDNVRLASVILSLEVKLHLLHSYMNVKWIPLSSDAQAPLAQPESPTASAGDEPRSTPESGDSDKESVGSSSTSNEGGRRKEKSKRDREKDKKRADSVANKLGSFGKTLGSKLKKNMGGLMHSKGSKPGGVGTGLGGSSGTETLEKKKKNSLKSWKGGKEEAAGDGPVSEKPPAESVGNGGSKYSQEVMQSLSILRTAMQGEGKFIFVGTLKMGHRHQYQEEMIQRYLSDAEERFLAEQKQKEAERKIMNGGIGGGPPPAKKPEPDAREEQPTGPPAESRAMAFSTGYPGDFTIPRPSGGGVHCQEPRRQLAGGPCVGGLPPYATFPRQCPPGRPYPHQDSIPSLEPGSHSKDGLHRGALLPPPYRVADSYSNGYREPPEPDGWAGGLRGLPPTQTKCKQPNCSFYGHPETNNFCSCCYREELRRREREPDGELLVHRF
Outline: as §1

[3] = molecular target: PRPF8 (UniProt Q6P2Q9)
Outline: as §1

[4] = molecular target: T3, PSMD7 (UniProt P51665)
T3 sequence (whole entry): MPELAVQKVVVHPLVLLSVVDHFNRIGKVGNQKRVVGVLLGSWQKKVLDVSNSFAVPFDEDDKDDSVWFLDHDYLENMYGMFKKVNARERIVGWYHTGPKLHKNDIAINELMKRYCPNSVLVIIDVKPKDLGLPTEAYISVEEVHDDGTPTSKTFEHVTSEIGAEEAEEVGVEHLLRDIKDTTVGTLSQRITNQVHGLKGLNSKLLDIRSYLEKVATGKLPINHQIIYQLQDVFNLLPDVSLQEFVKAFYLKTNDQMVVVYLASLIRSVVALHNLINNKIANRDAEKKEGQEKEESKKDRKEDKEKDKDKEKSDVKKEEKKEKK
Outline: as §1

[5] = molecular target: UCHL1 (UniProt P09936)
Outline: as §1

[6] = molecular target: T4, UCHL3 (UniProt P15374)
T4 sequence (whole entry): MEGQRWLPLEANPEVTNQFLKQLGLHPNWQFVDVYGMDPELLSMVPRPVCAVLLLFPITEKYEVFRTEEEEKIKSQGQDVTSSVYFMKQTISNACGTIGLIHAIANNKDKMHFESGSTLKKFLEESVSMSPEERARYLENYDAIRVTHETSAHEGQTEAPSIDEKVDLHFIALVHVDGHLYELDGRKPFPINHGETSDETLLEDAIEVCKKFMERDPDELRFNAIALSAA
Outline: as §1

[7] = molecular target: T5, UCHL5 (UniProt Q9Y5K5)
T5 sequence (whole entry): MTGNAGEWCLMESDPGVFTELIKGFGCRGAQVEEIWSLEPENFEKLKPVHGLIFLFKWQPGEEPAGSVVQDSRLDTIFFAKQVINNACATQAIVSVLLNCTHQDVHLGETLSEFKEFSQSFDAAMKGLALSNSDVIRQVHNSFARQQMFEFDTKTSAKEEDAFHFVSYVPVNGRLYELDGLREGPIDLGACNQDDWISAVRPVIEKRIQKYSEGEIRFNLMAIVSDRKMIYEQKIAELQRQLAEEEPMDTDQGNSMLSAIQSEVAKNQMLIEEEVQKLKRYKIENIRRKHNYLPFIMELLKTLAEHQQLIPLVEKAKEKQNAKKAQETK
Outline: as §1

[8] = molecular target: USP10 (UniProt Q14694)
Outline: as §1

[9] = molecular target: T6, USP15 (UniProt Q9Y4E8)
T6 sequence (whole entry): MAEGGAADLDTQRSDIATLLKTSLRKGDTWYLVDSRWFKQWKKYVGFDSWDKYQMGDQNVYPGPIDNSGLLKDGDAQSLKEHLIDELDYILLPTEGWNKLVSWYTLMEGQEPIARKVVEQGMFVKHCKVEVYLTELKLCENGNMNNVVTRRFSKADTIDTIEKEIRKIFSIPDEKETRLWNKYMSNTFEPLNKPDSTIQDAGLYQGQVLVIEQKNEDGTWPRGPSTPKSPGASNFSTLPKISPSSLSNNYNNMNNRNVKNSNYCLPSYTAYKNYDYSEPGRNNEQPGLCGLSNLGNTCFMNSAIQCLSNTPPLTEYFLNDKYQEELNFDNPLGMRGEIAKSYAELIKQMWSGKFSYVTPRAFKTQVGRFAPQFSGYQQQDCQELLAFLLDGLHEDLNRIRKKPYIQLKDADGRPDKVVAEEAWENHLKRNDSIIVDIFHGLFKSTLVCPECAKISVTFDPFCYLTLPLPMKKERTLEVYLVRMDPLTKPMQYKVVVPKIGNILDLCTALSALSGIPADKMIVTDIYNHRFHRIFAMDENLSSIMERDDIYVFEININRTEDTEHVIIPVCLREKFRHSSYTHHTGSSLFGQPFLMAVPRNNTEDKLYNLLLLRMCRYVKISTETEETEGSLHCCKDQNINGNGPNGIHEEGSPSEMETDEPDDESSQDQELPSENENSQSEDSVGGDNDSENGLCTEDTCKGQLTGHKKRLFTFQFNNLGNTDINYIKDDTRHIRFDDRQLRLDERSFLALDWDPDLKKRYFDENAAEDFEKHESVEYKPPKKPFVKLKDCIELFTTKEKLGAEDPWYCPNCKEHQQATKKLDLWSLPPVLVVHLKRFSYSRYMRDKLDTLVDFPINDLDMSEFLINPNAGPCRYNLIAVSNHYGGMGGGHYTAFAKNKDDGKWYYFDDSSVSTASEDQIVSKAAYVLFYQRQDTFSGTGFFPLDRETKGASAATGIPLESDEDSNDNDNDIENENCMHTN
Outline: as §1

[10] = molecular target: USP16 (UniProt Q9Y5T5)
Outline: as §1

Measured: log2 ratio of Biotin-Ahx-Ub-VS probe labelling

Sequence of USP10 (Q14694 whole entry): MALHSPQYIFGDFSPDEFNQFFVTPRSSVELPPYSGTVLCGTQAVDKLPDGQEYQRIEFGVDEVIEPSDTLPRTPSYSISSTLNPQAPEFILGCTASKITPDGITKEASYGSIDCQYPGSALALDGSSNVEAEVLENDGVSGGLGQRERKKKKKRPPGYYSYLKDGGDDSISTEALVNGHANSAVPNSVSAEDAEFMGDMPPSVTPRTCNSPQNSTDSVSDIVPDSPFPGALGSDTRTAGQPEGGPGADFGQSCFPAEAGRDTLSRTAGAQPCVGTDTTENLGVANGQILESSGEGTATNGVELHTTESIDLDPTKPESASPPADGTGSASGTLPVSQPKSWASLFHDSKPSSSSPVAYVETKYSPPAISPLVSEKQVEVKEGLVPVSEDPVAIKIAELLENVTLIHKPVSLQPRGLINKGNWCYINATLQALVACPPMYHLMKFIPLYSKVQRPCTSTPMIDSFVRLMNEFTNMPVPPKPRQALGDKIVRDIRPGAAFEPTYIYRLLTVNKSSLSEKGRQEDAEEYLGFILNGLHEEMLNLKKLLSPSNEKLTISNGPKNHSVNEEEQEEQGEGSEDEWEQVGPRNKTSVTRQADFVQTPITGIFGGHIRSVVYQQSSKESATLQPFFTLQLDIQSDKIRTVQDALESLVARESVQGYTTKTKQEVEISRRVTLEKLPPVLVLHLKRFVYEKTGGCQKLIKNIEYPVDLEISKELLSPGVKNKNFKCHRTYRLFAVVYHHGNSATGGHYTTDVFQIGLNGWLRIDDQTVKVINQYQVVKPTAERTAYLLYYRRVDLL
Sequence of USP16 (Q9Y5T5 whole entry, looked up): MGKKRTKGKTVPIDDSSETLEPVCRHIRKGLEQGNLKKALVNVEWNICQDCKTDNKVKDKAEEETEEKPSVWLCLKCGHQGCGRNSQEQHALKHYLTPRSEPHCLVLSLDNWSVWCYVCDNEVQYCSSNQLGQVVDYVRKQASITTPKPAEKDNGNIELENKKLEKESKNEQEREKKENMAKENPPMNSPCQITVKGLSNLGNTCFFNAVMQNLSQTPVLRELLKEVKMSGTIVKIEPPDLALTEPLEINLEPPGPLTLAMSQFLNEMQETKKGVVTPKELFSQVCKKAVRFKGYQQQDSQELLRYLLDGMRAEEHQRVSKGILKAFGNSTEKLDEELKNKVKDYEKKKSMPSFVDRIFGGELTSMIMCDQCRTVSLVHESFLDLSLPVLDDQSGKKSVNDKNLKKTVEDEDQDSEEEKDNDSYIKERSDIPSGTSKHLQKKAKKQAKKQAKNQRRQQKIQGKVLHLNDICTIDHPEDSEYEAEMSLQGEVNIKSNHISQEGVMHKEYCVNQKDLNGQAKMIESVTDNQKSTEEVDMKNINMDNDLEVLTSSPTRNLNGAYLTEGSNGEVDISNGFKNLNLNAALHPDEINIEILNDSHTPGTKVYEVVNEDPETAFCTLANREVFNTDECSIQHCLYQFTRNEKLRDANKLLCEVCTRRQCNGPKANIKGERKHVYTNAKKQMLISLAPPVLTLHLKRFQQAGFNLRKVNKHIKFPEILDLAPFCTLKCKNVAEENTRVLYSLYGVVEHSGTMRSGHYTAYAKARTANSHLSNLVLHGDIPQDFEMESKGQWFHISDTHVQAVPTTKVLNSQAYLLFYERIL
Sequence of UCHL1 (P09936 whole entry, looked up): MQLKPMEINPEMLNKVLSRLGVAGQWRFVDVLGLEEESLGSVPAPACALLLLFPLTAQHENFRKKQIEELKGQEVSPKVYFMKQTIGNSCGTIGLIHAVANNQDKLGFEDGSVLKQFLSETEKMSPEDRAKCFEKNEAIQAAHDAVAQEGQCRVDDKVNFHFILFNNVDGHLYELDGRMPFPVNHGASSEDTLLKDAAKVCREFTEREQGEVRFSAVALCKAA

O=C(CCl)NC1CCN(C(=O)C2CCCCC2)CC1
inactive: [1] 0.191 | [2] -0.643 | [3] 0.0534 | [4] -0.106 | [5] -0.513 | [6] 0.338 | [7] 0.125 | [8] -0.0591 | [9] -0.0587 | [10] -0.0778
